SMILES strings stand for the structures. Inconclusive results are not listed. The source made the active and inactive calls. Calls follow the shape of the dose curve; as a rule, active = well fitted inhibition curve with a large enough effect; inconclusive = small, poorly fitted or top-dose-only effect; inactive = no such curve, though single readings can be large or run the other way.
Potency is read from the fitted curve at half-maximal effect.

This experiment is described as follows: qHTS Screen of the MIPE 4.0 Collection Against Ewings Sarcoma (TC71) (AID 1259253). Also: nearly all actives have a fitted effect of over 40% in size.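 As to viability (% of DMSO): 100% = DMSO-treated cells and 0% = medium-only wells without cells.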 The conditions noted are these: TC71 Ewing sarcoma viability, CellTiter-Glo, 48 h; series mostly up to 45.8 µM; viability (% of DMSO): at the top concentration. An excerpt:
There is a large unmet medical need for treatments for Ewing sarcoma, a pediatric sarcoma. We sought to identify compounds that inhibited Ewing sarcoma cells in vitro with the goal to then test promising drugs in two drug combinations in vitro to look for synergistic drug combinations. Promising combinations would then proceed to additional validation, including in vivo testing.
Using the NCATS developed oncology compound library called the Mechanism of Interrogation Plate (MIPE), four Ewing sarcoma cell lines were evaluated (TC32, TC71, RDES, EW8). Compounds, in a 12-point titration series, were incubated with cells for 48 hours and the read out was cell viability (CellTiter-Glo from Promega). These initial experiments were used to select appropriate concentrations of each single agent for subsequent two-drug matrix combinations such that the concentrations in the matrices would span both activity and non-activity.
Cells, in the log phase of growth, were seeded in 5 uL of RPMI plus 5% FBS, […] L-glutamine, 100 U/ml penicillin and 100 ug/ml streptomycin into 1536-well solid-bottom white tissue culture treated Greiner Bio One Plates (789173-F) using a MultiDrop Combi (Thermofisher Scientific) dispenser and a small sterile cassette. One column was media alone to be used as a :"no cells" control. The plates were then covered with sterilized stainless steel gasketed lids from Kalypsys. After allowing cells to attach for 4 hours, 23 nL of test compound or control (negative control DMSO and positive control 9.2 uM Bortezomib-final) were added from a 1536-well polypropylene compound source plate to each well using a 1536 head pin tool from Kalypsys. Cells were then incubated for 48 hours at 37C, 95% relative humidity and 5% CO2. After 48 hours, plates were removed from the incubator and 3 uL of CellTiter-Glo (Promega) was added using an Aurora Flying Reagent Dispenser Bioraptor. Plates were incubated at room temperature for 10 minutes prior to reading the luminescence on the Viewlux (PerkinElmer). The relative luciferase units are used to calculate the percent activity using the activity of DMSO in the cells and no cells columns for normalization of no inhibition and full inhibition respectively.
As to `COc1ccc(COc2cc3oc(=O)c4cc(C(C)O)ccc4c3cc2OC)cc1` (stereo not given), the Potency is 23.5 µM (active). `Nc1ccc(S(=O)(=O)Nc2ccnn2-c2ccccc2)cc1`: the “viability (% of DMSO)” value is 129% (inactive). `O=C(O)CCc1ccc(NCc2cccc(Oc3ccccc3)c2)cc1`: the “viability (% of DMSO)” value was 120% (inactive).

In the case of `O=C(Nc1nc2ccccc2n1CCN1CCOCC1)c1cccc([N+](=O)[O-])c1`, the Potency is 23.5 µM (active). Same read-out and setting: the figure for `COc1cc(Nc2ncc3c(n2)-c2ccc(Cl)cc2C(c2c(F)cccc2OC)=NC3)ccc1C(=O)O` is 1.87 µM (active); for `COc1nc(-c2ccc3c(c2)OCO3)n(-c2ccc(NC(=O)CSc3ccccc3)cc2)n1` it is 20.9 µM (active). For `CCC(C)N(C)C(=O)c1cc2ccccc2c(-c2ccccc2Cl)n1` (stereo not given), the Potency was 23.5 µM (active). In the case of `COc1ccc(CC2=NN3C([C@@H](CCc4ccccc4)[C@@H](C)O)=NC(C)C3C(=O)N2)cc1OC` (stereo not given in full), the “viability (% of DMSO)” value was 113% (inactive).

Turning to `Cc1c(C)c2c(c(C)c1O)CCC(C)(COc1ccc(CC3SC(=O)NC3=O)cc1)O2` (stereo not given), the “viability (% of DMSO)” value is 100% (inactive). Same read-out and setting: in the case of `N[C@@H]1CONC1=O` it was 111% (inactive). On to `c1ccc(-c2nn3c(c2-c2ccnc4cc(OCCN5CCOCC5)ccc24)CCC3)nc1`, for which the Potency was 18.7 µM (active). On the same count and under the same terms, in the case of `CCn1c(-c2nonc2N)nc2c(C#CC(C)(C)O)ncc(OC[C@H]3CCCNC3)c21` it was 18.7 µM (active).

In the case of `Cc1cnc(Nc2ccc(OCCN3CCCC3)cc2)nc1Nc1cccc(S(=O)(=O)NC(C)(C)C)c1`, the “viability (% of DMSO)” value was 101% (inactive). For `CCOc1cc(C=C2C(=O)N(c3ccccc3)N=C2C)cc(Cl)c1OCC(=O)OC`, the “viability (% of DMSO)” value was 123% (inactive). In the case of `Cc1cc(SCc2sc(-c3ccc(C(F)(F)F)cc3)nc2C)ccc1OCC(=O)O`, the Potency was 16.6 µM (active). In the case of `NC(=O)c1cnccn1`, the “viability (% of DMSO)” value was 119% (inactive).

Regarding `CC1(C)CNc2cc(NC(=O)c3cccnc3NCc3ccncc3)ccc21`, the Potency was 2.35 µM (active). Still for that read-out and setting: the figure for `NC(=O)c1ccc(-c2nc(-c3ccc4c(c3)OCO4)c(-c3ccccn3)[nH]2)cc1` is 14.8 µM (active); for `NC(=O)c1ccc(-c2nc(-c3ccc4c(c3)OCCO4)c(-c3ccccn3)[nH]2)cc1` it is 23.5 µM (active); for `CN1CCN(CCCN2c3ccccc3Sc3ccc(C(F)(F)F)cc32)CC1` it is 10.5 µM (active).

Take `CS(=O)(=O)c1cccc(CNc2nc(Nc3ccc4c(c3)CCC(=O)N4)ncc2C(F)(F)F)c1`: the Potency was 16.6 µM (active).

`CS(=O)(=O)Oc1ccc2c(NC(N)=O)c(C(=O)c3ccc(Cl)cc3Cl)oc2c1`: the Potency was 14.8 µM (active). Take `NS(=O)(=O)c1cc2c(cc1Cl)NC=NS2(=O)=O`: the “viability (% of DMSO)” value was 118% (inactive). Take `O=C(Nc1cccnc1)N1CCC(Cc2cccc(Oc3ccc(C(F)(F)F)cn3)c2)CC1`: the Potency was 16.6 µM (active). In the case of `Cc1[nH]c(=O)c(C#N)cc1-c1ccncc1`, the “viability (% of DMSO)” value is 112% (inactive). On the same count and under the same terms, the figure for `CCCC(CCC)C(=O)O` is 130% (inactive). `Cn1cnc2c(F)c(Nc3ccc(Br)cc3Cl)c(C(=O)NOCCO)cc21`: the Potency was 16.6 µM (active). Take `CCN(c1ccccc1)c1cc(NC)[n+](C)c(C)n1`: the “viability (% of DMSO)” value is 119% (inactive). For the compound `OC(CN1CCC(Cc2ccc(F)cc2)CC1)c1ccc(Cl)cc1` (stereo not given), the “viability (% of DMSO)” value was 108% (inactive). Turning to `S=C(NCc1ccc2c(c1)OCO2)N1CCN(c2ncnc3c2oc2ccccc23)CC1`, the Potency is 7.62 µM (active). For `CCC(=O)N[C@H]1CC[C@H](C(=O)N(C)c2ccc(-c3nc4ccccc4o3)cc2)C1`, the Potency is 2.35 µM (active).

For `CC(C)OC(=O)C1=CN(C(=O)c2ccc(F)c(F)c2)CC(C)(C)c2c1[nH]c1ccccc21`, the “viability (% of DMSO)” value is 121% (inactive).

As for `O=C(C=Cc1ccc(/C=C/C(=O)Nc2ccc(C3=NCCN3)cc2)cc1)Nc1ccc(C2=NCCN2)cc1`, the “viability (% of DMSO)” value was 139% (inactive). On the same count and under the same terms, the figure for `CCn1cc(C(=O)O)c(=O)c2cc(F)c(N3CCNC(C)C3)c(F)c21` (stereo not given) is 136% (inactive). As to `CCCc1nn(C)c2c(=O)[nH]c(-c3cc(S(=O)(=O)N4CCN(C)CC4)ccc3OCC)nc12`, the Potency is 13.2 µM (active). For `N=c1nc(N2CCCCC2)cc(N)n1O`, the “viability (% of DMSO)” value was 136% (inactive). As to `O=C(C1CC1)N1CC[C@@H](Cn2c(-c3ccc(-c4ccc5occc5c4)cc3)nc3cnccc32)C1`, the Potency was 16.6 µM (active).

In the case of `CS(=O)(=O)c1ccc(C(=O)Nc2ccc(Cl)c(-c3ccccn3)c2)c(Cl)c1`, the “viability (% of DMSO)” value is 103% (inactive). For the compound `O=C(c1cc(Cc2n[nH]c(=O)c3ccccc23)ccc1F)N1CCN(C(=O)C2CC2)CC1`, the Potency is 10.5 µM (active). The same measure, in the same setting: the figure for `COCC(=O)NCC=Cc1ccc2ncnc(Nc3ccc(Oc4ccc(C)nc4)c(C)c3)c2c1` is 23.5 µM (active).

The record behind these values is PubChem BioAssay (NCATS).
